Compounds without any hit were thinned out: in the full panel of roughly 83,000, 20% have a hit.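 Single-concentration screen, 48 h exposure, 96-well plates. Endpoint: percent growth. Below 10 = active.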 Calls of active or inactive are those of the source.
How the values were obtained:
Experiment in all cases: NCI-60 one-dose screen, 48 h (100 = growth as untreated, 0 = no growth, -100 = all killed)
Conditions in all cases: 10 µM unless noted
T-47D breast = tested on: T-47D breast
BT-549 breast = tested on: BT-549 breast
MDA-MB-435 melanoma = tested on: MDA-MB-435 melanoma
SW-620 colon = tested on: SW-620 colon
MCF7 breast = tested on: MCF7 breast
HCT-116 colon = tested on: HCT-116 colon
HCC-2998 colon = tested on: HCC-2998 colon
KM12 colon = tested on: KM12 colon

Measured: growth

N=c1c2cc(-c3ccccc3)oc2ncn1/N=C/c1ccc(Br)cc1
inactive: T-47D breast 79.6% | BT-549 breast 101% | MDA-MB-435 melanoma 61.6% | SW-620 colon 31% | MCF7 breast 65.6% | HCT-116 colon 50.7% | HCC-2998 colon 100% | KM12 colon 23.9%

COc1ccc(-c2nc3cc(Cl)c(Cl)cc3n2CC(=O)N=Nc2c(O)[nH]c3ccc(OC)cc23)cc1
inactive: T-47D breast 37.2% | MDA-MB-435 melanoma 56.4% | SW-620 colon 61.4% | MCF7 breast 67.6% | HCT-116 colon 39.7% | HCC-2998 colon 52.8% | KM12 colon 71.3%
active: BT-549 breast -6.95%

O=C(CSc1nc2ccccc2c(=O)n1-c1ccccc1)Nc1cccc(C(=O)/C=C/c2ccccc2Cl)c1
inactive: T-47D breast 91.2% | BT-549 breast 118% | MDA-MB-435 melanoma 97.9% | SW-620 colon 91.7% | MCF7 breast 54.1% | HCT-116 colon 20.2% | HCC-2998 colon 108% | KM12 colon 100%

N=c1c2cc(-c3ccccc3)oc2ncn1/N=C/c1ccc(Cl)cc1
inactive: T-47D breast 81% | BT-549 breast 105% | MDA-MB-435 melanoma 72.6% | SW-620 colon 29.5% | MCF7 breast 70.8% | HCT-116 colon 66.6% | HCC-2998 colon 102% | KM12 colon 31%

Fc1ccc(-c2cc3nc(C(Cl)Cl)nc(-c4ccco4)n3n2)cc1
inactive: BT-549 breast 82.4%
active: T-47D breast 7.31% | MDA-MB-435 melanoma -1.86% | SW-620 colon 3.29% | MCF7 breast -8.71% | HCT-116 colon -36.8% | HCC-2998 colon -69.1% | KM12 colon -24.5%

CC1(C)CC[C@]23CC[C@]4(C)[C@H](CC[C@@H]5[C@@]6(C)CCCN(CO)C(C)(C)[C@@H]6CC[C@]54C)[C@H]2[C@H]1OC3
active: SW-620 colon 9.58% | HCC-2998 colon 3.53%
inactive: T-47D breast 57.3% | BT-549 breast 85.5% | MDA-MB-435 melanoma 88.7% | MCF7 breast 17.1% | HCT-116 colon 22.1% | KM12 colon 56.4%

O=C(CCn1c[n+](CC(=O)c2ccc(-c3ccccc3)cc2)c2ccccc21)Nc1cccc2cccnc12
inactive: T-47D breast 21.6% | BT-549 breast 53.7% | MDA-MB-435 melanoma 32.2% | SW-620 colon 65.2% | MCF7 breast 19.8% | HCT-116 colon 56% | HCC-2998 colon 38.9% | KM12 colon 14.5%

Cc1ccc(-n2cc(/C=C/C(=O)c3ccc(O)cc3)c(-c3ccc(S(C)(=O)=O)cc3)n2)cc1
inactive: T-47D breast 73.5% | BT-549 breast 70.9% | SW-620 colon 34% | MCF7 breast 24.8% | HCT-116 colon 26.6% | HCC-2998 colon 104% | KM12 colon 38.3%
active: MDA-MB-435 melanoma 1.81%

CCc1ccc(SC2c3ccc(N(CC)CC)cc3Oc3nc(N)c(C#N)c(N)c32)cc1 (configuration not stated)
active: T-47D breast -27.3% | MDA-MB-435 melanoma -0.759% | SW-620 colon -24.8% | MCF7 breast -84.9% | HCT-116 colon -83.1% | HCC-2998 colon -83% | KM12 colon -57.9%
inactive: BT-549 breast 65.9%

O=C(NNc1nc2cc(F)ccc2n2c(CO)ccc12)c1cnccn1
active: MCF7 breast 8.73%
inactive: T-47D breast 11.7% | BT-549 breast 22.6% | MDA-MB-435 melanoma 27.3% | SW-620 colon 21.3% | HCT-116 colon 17.7% | HCC-2998 colon 44.5% | KM12 colon 22.2%

CN1CCN(Cc2ccc(NC(=O)c3cncc(C#Cc4cnc5ccc(OCC6(C)COC6)nn45)c3)cc2C(F)(F)F)CC1
active: T-47D breast -49.9% | BT-549 breast -62% | MDA-MB-435 melanoma -90.9% | SW-620 colon -44.8% | MCF7 breast -76% | HCT-116 colon -75.5% | HCC-2998 colon -89.6% | KM12 colon -82.1%

Nc1cc(-c2c[nH]c3ccc(Br)cc23)nc2cc(-c3c[nH]c4ccc(Br)cc34)nn12
inactive: T-47D breast 39.3% | BT-549 breast 76.4%
active: MDA-MB-435 melanoma -20.3% | SW-620 colon 5.89% | MCF7 breast 8.21% | HCT-116 colon -72% | HCC-2998 colon -3.56% | KM12 colon -23.2%

CN1CCN(c2ccc(/C=N/n3cnc4oc(-c5ccccc5)cc4c3=N)cc2)CC1
inactive: T-47D breast 84.1% | BT-549 breast 89.7% | MDA-MB-435 melanoma 94.7% | SW-620 colon 94% | MCF7 breast 81.1% | HCT-116 colon 73.9% | HCC-2998 colon 101% | KM12 colon 63.7%

CC(=O)c1cc(C(=O)c2ccc(Br)cc2)n2cc(C)cc(C)c12
inactive: T-47D breast 78.8% | BT-549 breast 79% | MDA-MB-435 melanoma 97.7% | SW-620 colon 103% | MCF7 breast 85.3% | HCT-116 colon 85.7% | HCC-2998 colon 82.6% | KM12 colon 97.5%

COc1cc2oc(-c3cccc(NC(=O)c4cc(N)ccc4Cl)c3)cc(=O)c2c(OC)c1OC
inactive: T-47D breast 62.4% | BT-549 breast 89.4% | MDA-MB-435 melanoma 89.5% | SW-620 colon 110% | MCF7 breast 96.1% | HCT-116 colon 101% | HCC-2998 colon 101% | KM12 colon 96.4%

C#CCn1cccc1CNc1ccc(OC)cc1
active: T-47D breast -55.7% | BT-549 breast -83.7% | MDA-MB-435 melanoma -54.5% | SW-620 colon -36.2% | MCF7 breast -53.8% | HCT-116 colon -68.7% | HCC-2998 colon -89% | KM12 colon -72.6%

O=C(/C=C/c1ccc(F)cc1)c1ccc(O)cc1
inactive: T-47D breast 93.9% | BT-549 breast 103% | MDA-MB-435 melanoma 67% | SW-620 colon 81.4% | MCF7 breast 30.3% | HCC-2998 colon 112% | KM12 colon 59.3%
active: HCT-116 colon -44.1%

Clc1ccc(N/N=c2/oc3ccccc3cc2-c2cc3ccccc3[nH]2)cc1
active: MDA-MB-435 melanoma -71.4%
inactive: T-47D breast 40.4% | BT-549 breast 80.3% | SW-620 colon 78.7% | MCF7 breast 53.3% | HCT-116 colon 66.9% | HCC-2998 colon 95.6% | KM12 colon 58.1%

COc1ccc2c(c1)c(CC(=O)[Se]CC(=O)O)c(C)n2C(=O)c1ccc(Cl)cc1
inactive: T-47D breast 103% | BT-549 breast 122% | MDA-MB-435 melanoma 51.2% | SW-620 colon 113% | MCF7 breast 37.4% | HCT-116 colon 98.1% | HCC-2998 colon 119% | KM12 colon 101%

CC(C)(C)c1ccc(C(=O)Nc2sc3c(c2C(N)=O)CC/C(=N\O)C3)cc1
inactive: BT-549 breast 16.2% | MDA-MB-435 melanoma 13.6% | SW-620 colon 17.6% | HCT-116 colon 10.5% | HCC-2998 colon 34.3%
active: T-47D breast 1.45% | MCF7 breast 5.51% | KM12 colon 6.97%

Cc1cc2ncc(-c3cc4ccccc4c(N4CCN(C)CC4)n3)nc2cc1C
inactive: BT-549 breast 85.9%
active: T-47D breast -54% | MDA-MB-435 melanoma -87.8% | SW-620 colon 1.46% | MCF7 breast -65% | HCT-116 colon -85.7% | HCC-2998 colon -84.2% | KM12 colon -3.53%

C#CCOc1ccc(/C=N\Nc2nc(-c3ccc(C)cc3)cs2)cc1OC
inactive: T-47D breast 61.7% | BT-549 breast 80.7% | MDA-MB-435 melanoma 91.6% | SW-620 colon 95.4% | MCF7 breast 62.5% | HCT-116 colon 88% | HCC-2998 colon 101% | KM12 colon 85.6%

CCCCCc1ccc(S(=O)(=O)Nc2cc(-c3csc(NC(=O)CN4CCN(C)CC4)n3)ccc2N2CCN(C)CC2)cc1
active: T-47D breast -49.9% | MDA-MB-435 melanoma -78.6% | SW-620 colon -55.1% | MCF7 breast -85.9% | HCT-116 colon -70.9% | HCC-2998 colon -25.2%
inactive: BT-549 breast 77.5% | KM12 colon 38.9%

C=CCn1c(SCC(=O)Nc2ccc(C(=O)/C=C/c3ccc(Cl)cc3)cc2)nnc1-c1c[nH]c2ccccc12
inactive: T-47D breast 60.5% | BT-549 breast 111% | MDA-MB-435 melanoma 83.5% | SW-620 colon 88.3% | HCC-2998 colon 97.1% | KM12 colon 80.4%
active: MCF7 breast 9.26% | HCT-116 colon -46%

C=C1CC[C@@H]2[C@]3(C)COC(c4ccccc4)O[C@@H]3CC[C@@]2(C)[C@@H]1C/C=C1/C(=O)OC[C@H]1O (some centres not stated)
inactive: T-47D breast 70.6% | BT-549 breast 63.8% | MDA-MB-435 melanoma 81.4% | SW-620 colon 49.7% | MCF7 breast 46.1% | HCT-116 colon 38.4% | HCC-2998 colon 108% | KM12 colon 86.1%

Nc1nc(-c2cccc([N+](=O)[O-])c2)c(N=Nc2cccc([N+](=O)[O-])c2)s1
inactive: T-47D breast 31% | MDA-MB-435 melanoma 36.2% | SW-620 colon 18.5% | MCF7 breast 13.1% | HCC-2998 colon 59.8% | KM12 colon 48.2%
active: BT-549 breast -41.4% | HCT-116 colon -44.1%

C=CCn1c(SCC(=O)Nc2ccc(C(=O)/C=C/c3cccc([N+](=O)[O-])c3)cc2)nnc1-c1c[nH]c2ccccc12
active: HCT-116 colon -32.6%
inactive: T-47D breast 59.8% | BT-549 breast 117% | MDA-MB-435 melanoma 98.4% | SW-620 colon 98.7% | MCF7 breast 25.4% | HCC-2998 colon 86% | KM12 colon 93.4%

CCC1=Cc2cc(OC)ccc2OC12C=Cc1cc(OC)ccc1O2 (configuration not stated)
active: MDA-MB-435 melanoma -28.5%
inactive: T-47D breast 52.8% | BT-549 breast 75.3% | SW-620 colon 28.3% | MCF7 breast 15.3% | HCT-116 colon 14.2% | HCC-2998 colon 22.9% | KM12 colon 19.3%

Cc1nc2ncc(-c3ccc4ncnc(NCc5ccccc5)c4c3)cc2[nH]1
active: T-47D breast 1.3%
inactive: BT-549 breast 57.3% | MDA-MB-435 melanoma 82.1% | SW-620 colon 82.3% | MCF7 breast 27.1% | HCT-116 colon 77.8% | HCC-2998 colon 79.2% | KM12 colon 77.8%

From PubChem BioAssay (NCI)
